“And” between values parts separate entries of the source, which are not always exact repeats. Identical values can stand only once. Results filed as inconclusive are left out. Values without a mark were called inactive. The source made the active and inactive calls. Unless noted, the call rests on the fitted dose curve; in most records, active means well fitted cell-killing curve with a large enough effect in the repeat runs (not every such curve was filed as active); inconclusive means weak or mixed curves, or effect the other way; inactive means no such curve, though single readings can be large or run the other way.
Molecular target: Bile acid receptor (Homo sapiens) (UniProt Q96RI1)
Assay: qHTS assay to identify small molecule agonists of the farnesoid-X-receptor (FXR) signaling pathway (AID 743220; active means well fitted activation curve with a large enough effect in the signal ratio in the repeat runs, not every such curve was filed as active; the % refers to the signal ratio)
Details: HEK293T FXR-UAS-bla, beta-lactamase FRET ratio, 16 h; series mostly up to 62.6 µM; activation: at the top concentration
In short: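 FXR-UAS-bla HEK 293T cells carrying a UAS-driven beta-lactamase reporter were plated for 5 h at 37C/5% CO2, then exposed to DMSO-dissolved Tox21 10K compounds for 16 h at 37C. A LiveBLAzer B/G FRET substrate was loaded for 2 h at room temperature before fluorescence reading.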
On the % scale 0 is the no-effect control and ±100 the full control effect.

Sequence of Bile acid receptor (Homo sapiens) (Q96RI1 whole entry, looked up): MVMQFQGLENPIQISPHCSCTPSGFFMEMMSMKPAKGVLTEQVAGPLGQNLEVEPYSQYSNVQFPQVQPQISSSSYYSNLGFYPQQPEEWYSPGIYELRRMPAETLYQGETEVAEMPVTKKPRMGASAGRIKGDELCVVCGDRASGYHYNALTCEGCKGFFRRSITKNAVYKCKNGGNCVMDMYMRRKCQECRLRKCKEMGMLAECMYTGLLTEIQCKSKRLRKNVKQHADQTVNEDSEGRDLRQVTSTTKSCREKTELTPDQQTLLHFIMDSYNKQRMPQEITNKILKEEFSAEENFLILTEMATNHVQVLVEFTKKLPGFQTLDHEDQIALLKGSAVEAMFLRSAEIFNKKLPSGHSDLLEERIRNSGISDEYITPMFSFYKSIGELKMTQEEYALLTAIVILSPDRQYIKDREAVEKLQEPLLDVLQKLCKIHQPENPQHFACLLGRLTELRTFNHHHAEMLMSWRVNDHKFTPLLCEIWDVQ

SMILES	activation	Potency
COc1cc(/C=C/C(=O)O[C@H]2CC[C@]34C[C@]35CC[C@]3(C)[C@@H]([C@H](C)CCC=C(C)C)CC[C@@]3(C)[C@@H]5CC[C@H]4C2(C)C)ccc1O	-1.07%	–
CCCC1O[C@@H]2C[C@H]3[C@@H]4CCC5=CC(=O)C=C[C@]5(C)[C@H]4[C@@H](O)C[C@]3(C)[C@]2(C(=O)CO)O1 (stereo not given in full)	–	inactive
CCc1cc(Cc2cc(CC)c(N)c(CC)c2)cc(CC)c1N	-1.52%	–
Oc1ccc(Cl)cc1Sc1cc(Cl)ccc1O	0.0324%	–
CCCCCOC(=O)CCCC	-0.712%	–
CCOC(=O)c1nc(C(Cl)(Cl)Cl)n(-c2ccc(Cl)cc2Cl)n1	-0.556%	–
Clc1ccc2nsnc2c1NC1=NCCN1	-2.25%	–
CC(=O)OCC(C)OC(C)=O (stereo not given)	7.59%	–
CCCCCCCCS(=O)C(C)Cc1ccc2c(c1)OCO2 (stereo not given)	-2.15% [at 81.1 µM]	–
O=C1CCCCCN1SSN1CCCCCC1=O	0.968%	–
COc1c(C)c2c(c(O)c1C/C=C(\C)CCC(=O)O)C(=O)OC2	-3.56%	–
ON=C1CCCC1	0.574% [at 81.1 µM]	–
C[C@H]1[C@H]2CC[C@H]3[C@@H]4CC=C5C[C@@H](N(C)C)CC[C@]5(C)[C@H]4CC[C@]23CN1C	-0.111%	–
CCN1/C(=C/C=C/c2sc3ccccc3[n+]2CC)Sc2ccccc21	-8.42% [at 29.1 µM]	–
Fc1ccc(C(c2ccc(F)cc2)N2CCN(C/C=C/c3ccccc3)CC2)cc1	-7.08%	–

System: not listed separately
Assay: qHTS assay to identify small molecule antagonists of the farnesoid-X-receptor (FXR) signaling pathway - cell viability counter screen (AID 743221); further: nearly all actives have a fitted effect of over 50% in size; further: potency means the concentration at half of the fitted maximal effect
Details: FXR-bla HEK293T viability, CellTiter-Glo luminescence, 16 h; series mostly up to 62.6 µM; activity change, negative = cytotoxicity: at the top concentration
In short: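 Multiplexed counter screen: viability of FXR-bla HEK 293T cells under agonist stimulation by chenodeoxycholic acid (50 uM, final) and test compound for 16 h at 37 C, measured by CellTiter-Glo luminescence in the reporter wells.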

SMILES	activity change, negative = cytotoxicity	Potency
COc1cc(/C=C/C(=O)O[C@H]2CC[C@]34C[C@]35CC[C@]3(C)[C@@H]([C@H](C)CCC=C(C)C)CC[C@@]3(C)[C@@H]5CC[C@H]4C2(C)C)ccc1O	1.56%	–
CCCCCCCCCCCCCCCC(=O)OC[C@H](O)[C@H]1OC(=O)C(O)=C1O	-28.5%	–
Cc1c(C)c2c(c(C)c1O)CCC(C)(COc1ccc(CC3SC(=O)NC3=O)cc1)O2 (stereo not given)	–	inactive
COC(=O)C1=C(C)NC(C)=C(C(=O)OCC(C)C)C1c1ccccc1[N+](=O)[O-] (stereo not given)	–	inactive
O=[N+]([O-])c1ccccc1Nc1ccccc1	15.5%	–
CN(C)c1ccc(SC#N)cc1	-9.83%	–
CCCC1O[C@@H]2C[C@H]3[C@@H]4CCC5=CC(=O)C=C[C@]5(C)[C@H]4[C@@H](O)C[C@]3(C)[C@]2(C(=O)CO)O1 (stereo not given in full)	–	inactive
CCc1cc(Cc2cc(CC)c(N)c(CC)c2)cc(CC)c1N	-16.3%	–
CCCCCCCCCCC=O	-0.0281% [at 81.1 µM]	–
C1CCCC1	-6.47%	–
CC(C)CCCCCCCCCCCCCCC(=O)O	15.4%	–
Oc1ccc(Cl)cc1Sc1cc(Cl)ccc1O	–	48.9 µM (active)
NC(=NCCCCCCN=C(N)/N=C(\N)Nc1ccc(Cl)cc1)/N=C(\N)Nc1ccc(Cl)cc1	–	19.4 µM (active) and 43.4 µM (active)
CC1=NC(C)OC1C (stereo not given)	12.1%	–
C=C(C)C(=O)OCC[N+](C)(C)C	3.16%	–
CCCCCOC(=O)CCCC	-3.67%	–
CCC(C)(C)C1CCCCC1OC(C)=O (stereo not given)	-0.889%	–
Clc1ccc2nsnc2c1NC1=NCCN1	1.33%	–
C[C@@H]1C[C@H]2[C@@H]3CCC4=CC(=O)C=C[C@]4(C)[C@@]3(Cl)[C@@H](O)C[C@]2(C)[C@@]1(OC(=O)c1ccco1)C(=O)CCl	-19.1%	–
CC(=O)OCC(C)OC(C)=O (stereo not given)	9.68%	–
CCCCCCC[N+](CC)(CC)CCCCc1ccc(Cl)cc1	-26.2%	–
O=C1CCCCCN1SSN1CCCCCC1=O	20.3%	–
Cc1cccc(S(=O)(=O)O)c1C	7.08%	–
CSc1ccc(C(=O)c2[nH]c(=O)[nH]c2C)cc1	-1.93%	–
CCN(C(=O)N(CC)c1ccccc1)c1ccccc1	-3.1%	–
ON=C1CCCC1	-1.49% [at 81.1 µM]	–
Cc1ccc(O)c(C(C)(C)C)c1	–	43.6 µM (active)
O=C1c2ccccc2Cc2ccccc21	-0.301% [at 81.1 µM]	–
C[C@H]1[C@H]2CC[C@H]3[C@@H]4CC=C5C[C@@H](N(C)C)CC[C@]5(C)[C@H]4CC[C@]23CN1C	-4.33%	–
O=C(OCC1CO1)C1CCCCC1C(=O)OCC1CO1 (stereo not given)	-2.29%	–

— PubChem BioAssay (Tox21)
